Source: PubChem
RAD54 inh: inhibitors of human RAD54 branch migration | RAD54 Holliday junction branch migration, FAM/BHQ fluorescence | 360,000 compounds, 0.14% hits | inhibition, % at 10.4 µM | Q92698;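 active means mean normalized replicate activity at least 40 and at least half of replicates scoring 40 or more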;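 further: 0% = median of neutral control wells and 100% = median of positive control wells; inhibitors cause a drop in the FAM fluorescence signal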
ERAP1 inh: ERAP1 (human) enzyme inhibition; Q9NZ08; recombinant ERAP1, Leu-AMC fluorescence, 60 min; inhibition, % at 10.7 µM; 340,000 compounds, 0.15% hits; AID 652197;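 active means mean replicate inhibition of at least 30%, or all replicates individually reaching that 30% level; inactive means mean below 30% and not every replicate reaching it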;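 further: 0% = neutral control wells and 100% = L-leucinethiol positive control wells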
Target sequence (Q9NZ08 whole entry, looked up): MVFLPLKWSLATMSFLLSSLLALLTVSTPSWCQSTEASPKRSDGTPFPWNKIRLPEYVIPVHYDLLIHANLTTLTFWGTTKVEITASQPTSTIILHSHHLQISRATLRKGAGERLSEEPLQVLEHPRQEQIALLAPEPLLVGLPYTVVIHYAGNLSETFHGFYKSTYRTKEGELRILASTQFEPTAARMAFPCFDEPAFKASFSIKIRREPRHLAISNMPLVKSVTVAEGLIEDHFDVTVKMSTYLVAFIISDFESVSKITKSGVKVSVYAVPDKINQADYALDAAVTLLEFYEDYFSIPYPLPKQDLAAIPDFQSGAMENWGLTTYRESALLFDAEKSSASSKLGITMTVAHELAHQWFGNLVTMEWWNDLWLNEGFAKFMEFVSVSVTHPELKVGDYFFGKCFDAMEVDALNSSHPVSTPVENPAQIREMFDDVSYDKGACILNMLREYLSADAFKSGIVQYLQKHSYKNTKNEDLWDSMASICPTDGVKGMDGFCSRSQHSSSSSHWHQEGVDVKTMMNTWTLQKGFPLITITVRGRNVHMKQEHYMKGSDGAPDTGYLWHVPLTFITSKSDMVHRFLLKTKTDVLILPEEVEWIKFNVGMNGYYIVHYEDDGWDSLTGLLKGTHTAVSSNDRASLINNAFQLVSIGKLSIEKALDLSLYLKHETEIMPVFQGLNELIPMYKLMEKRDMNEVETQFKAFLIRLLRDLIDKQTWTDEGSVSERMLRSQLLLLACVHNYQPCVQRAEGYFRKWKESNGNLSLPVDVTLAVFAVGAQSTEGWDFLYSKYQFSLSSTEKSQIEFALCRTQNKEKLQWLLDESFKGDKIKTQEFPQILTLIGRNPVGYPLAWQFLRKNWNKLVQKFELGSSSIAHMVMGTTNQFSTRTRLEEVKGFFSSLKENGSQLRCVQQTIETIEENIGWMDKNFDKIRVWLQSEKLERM
RAD52 anneal inh: inhibitors of human RAD52 DNA annealing | P43351 | recombinant RAD52 DNA annealing, FRET fluorescence | inhibition, % at 18.7 µM | 360,000 compounds, 0.46% hits | AID 651710;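 active means every replicate showing at least 50% inhibition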
GSIS activator: primary screen for activators of insulin secretion dependent on glucose, INS-1E cells, GLuc reporter luminescence; INS-1E GLuc reporter insulin secretion, 2-3 h; AID 743287; activation, % at 16.6 µM; 370,000 compounds, 0.61% hits;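 active means lowest replicate activation of at least 40%, so every replicate reaches that level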;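 further: 0% = median of neutral control wells and 100% = median of IBMX positive control wells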
MLL AF4-AF9 inh: inhibitors of human MLL-AF4/AF9 interaction; P42568; AID 651704; inhibition, % at 10 µM; AlphaScreen, biotin-AF4 peptide binding to FLAG-AF9; 350,000 compounds, 0.47% hits;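 active means every replicate reaching a set inhibition limit, whatever the replicate mean, cut at about 25% in these data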;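 further: 0% = plate neutral control median and 100% = total signal loss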
PGC1a acetyl inh: modulators of PGC1a acetylation; inhibition, % at 15.6 µM; U2OS PGC1a acetylation, AlphaScreen anti-acetyl-lysine; with virally co-expressed GCN5 acetyltransferase; 350,000 compounds, 0.17% hits;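 active means every replicate shows inhibition of at least 40%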;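 further: 0% = neutral control wells and 100% = positive control wells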
The depositor's hits bear a star; ? = inconclusive; nt = not tested or not shown; ! = repeats disagree. Rows were chosen to be rich in hits. Some 1.4% of all compounds tested hit in one or more screens of this group.

SMILES	RAD54 inh	ERAP1 inh	RAD52 anneal inh	GSIS activator	MLL AF4-AF9 inh	PGC1a acetyl inh
CCCCn1c(NC(C)CC)nc2c1c(=O)[nH]c(=O)n2C (stereo not drawn)	3	nt	nt	129*	nt	nt
COC(=O)C[C@H]1CC[C@H]2[C@H](COc3ccc(NC(=O)c4cc(C)on4)cc3C(=O)N2C)O1	-3	-1	-22	1	-2	0
Nc1ccc(C2=Nc3cccc4cccc(c34)N2)cc1	12	-2	-3	3	7	1
COc1ccc(NC(=O)C2CCCN2S(=O)(=O)c2ccc3c(c2)CC(C)N3C(C)=O)cc1OC (stereo not drawn)	3	2	-5	101*	2	-1
CC[C@@H]1CC=CC[C@H](C)Oc2ccccc2C(=O)N(C)[C@@H](Cc2ccccc2)C(=O)N1 (mixture of isomers)	nt	nt	nt	-12	nt	nt
Cc1ccc(NC(=O)c2ccccc2-c2ccccc2C(=O)O)cc1	nt	3	-6	16	-3	nt
CCCN(C)C[C@@H]1Oc2cc(C#Cc3ccc(F)cc3)ccc2S(=O)(=O)N([C@@H](C)CO)C[C@@H]1C	-25	-3	40	3	4	-32
Cc1cccc(-n2c(=O)cc(N3CCN(c4ccc(F)cc4)CC3)[nH]c2=O)c1	2	-3	-13	-5	-5	55*
COc1ccc(CCNC(=O)C(=O)c2c(C)n(C)c3ccccc23)cc1OC	1	2	-7	46*	-4	-2
CCCN(C)C[C@H]1OCCCC[C@H](C)Oc2ccc(NS(=O)(=O)c3ccc(F)cc3)cc2C(=O)N([C@@H](C)CO)C[C@@H]1C	1	2	42	3	11	-6
CCCN1C[C@@H](C)[C@@H](OC)CN(C)C(=O)c2ccc(NC(=O)c3cccc(F)c3)cc2OC[C@H]1C	4	5	-9	47*!	?	-5
COc1ccc(NC(=O)Nc2ccc3c(c2)C(=O)N([C@@H](C)CO)C[C@@H](C)[C@@H](CN(C)CC2CC2)OCCCC[C@@H](C)O3)cc1	8	1	25	1	26*	-2
CCN(CCNCC(O)COCc1ccc(Cl)cc1)c1cccc(C)c1 (stereo not drawn)	nt	0	11	28	29*	nt
COc1ccc(/C=C/C(=O)OCC(=O)NC2CCS(=O)(=O)C2)cc1 (stereo not drawn)	0	-4	-11	-6	-3	nt
COc1ccc(C(C)=O)cc1Cn1cnc2c(cnn2C)c1=O	-5	2	-15	50*	1	10
COc1ccc(N2CCN(Cc3nc4c(c(=O)n(C)c(=O)n4C)n3Cc3cccc(C)c3)CC2)cc1	-10	2	-3	-18	33*	nt
CCN(CCCNC(=O)c1cc2c(-c3cccc(OC)c3)nn(C)c2s1)Cc1ccccc1	29	2	-1	-30	9	-33
O=C(NC1CCCC1)c1ccc(Cl)c(S(=O)(=O)N2CCOCC2)c1	7	-1	-8	47*	-3	nt
COc1ccc(CCNC(=O)CSc2nccc(=O)[nH]2)cc1OC	nt	-2	-13	14	-2	-1
CC(C)(C)c1cc(N2CCOCC2)n2ncc(-c3ccccc3)c2n1	2	32*	-2	-19	-9	-4
COCC#Cc1cnc2c(c1)C(=O)N([C@H](C)CO)C[C@H](C)[C@H](CN(C)C(=O)c1cccc(F)c1)O2	-4	0	-16	32	-7	3
C[C@@H]1CN([C@H](C)CO)C(=O)c2cc(NC(=O)CCCN(C)C)ccc2O[C@@H]1CN(C)Cc1ccc2c(c1)OCO2	nt	1	nt	7	3	nt
O=C(O)C[C@H]1CC[C@@H](NC(=O)Nc2ccccc2)[C@@H](CO)O1	7	-4	-3	-9	-2	-3
Cc1c(-c2cccc(Cl)c2)nc2ccccc2c1C(=O)NC1CC1	-6	-1	-26	99*	0	-2
CCCNC(=O)C[C@H]1CC[C@@H]2[C@H](COc3ccc(NC(=O)c4cccc(Cl)c4)cc3C(=O)N2C)O1	-9	4	3	-5	0	8
SMILES	RAD54 inh	ERAP1 inh	RAD52 anneal inh	GSIS activator	MLL AF4-AF9 inh	PGC1a acetyl inh
O=C(c1ccccc1)c1ccc2nc(-c3ccc(NC(=O)c4ccccc4F)cc3)[nH]c2c1	-4	nt	nt	197*	nt	-9
CCCOc1ccc(/C=C/C(=O)O)cc1OC	-7	2	-14	2	-4	62*
COc1ccc(N2CCN(CCCNC(=O)c3cc4sccc4n3C)CC2)cc1	5	1	-18	-16	28*	-8
C[C@@H]1CN([C@@H](C)CO)C(=O)Cc2cc(NC(=O)C3CCCCC3)ccc2O[C@H]1CN(C)Cc1ccc(C(=O)Nc2ccccc2N)cc1	7	0	-7	9	-6	-20
C[C@H](CO)N1C[C@H](C)[C@@H](CN(C)C)Oc2cc(C#Cc3cccc(F)c3)ccc2S1(=O)=O	3	4	24	4	9	-18
CCOC(=O)c1cc2sccc2n1CC(=O)N1c2ccccc2CC1C (stereo not drawn)	nt	nt	nt	472*	nt	nt
Cn1c(=O)c2[nH]c(SCc3ccccn3)nc2n(C)c1=S	nt	5	-6	181*	0	nt
CC[N+](C)(CC)CCC(c1ccccc1)C1CCCCC1 (stereo not drawn)	0	109*	-6	14	0	nt
Cc1cc(C(F)F)n2ncc(C(=O)NCc3ccc(F)cc3)c2n1	nt	0	-1	44*	-6	nt
CCCNC(=O)Nc1ccc2c(c1)C(=O)N(C)C[C@H](OC)[C@H](C)CN(CC1CCCC1)[C@@H](C)CO2	nt	nt	nt	16	nt	44*
CCCN(C)C[C@@H]1Oc2cc(-c3cccc(F)c3)ccc2S(=O)(=O)N([C@@H](C)CO)C[C@@H]1C	nt	nt	nt	-21	nt	-2
CCOc1cccc2cc(C(=O)Nc3cc(C)on3)c(=O)oc12	1	nt	nt	45*	nt	10
O=c1[nH]c(=S)[nH]c2c1C(c1ccc(Br)cc1)c1c([nH]c(=S)[nH]c1=O)O2	56*	10	-1	-9	-5	0
COc1nc(-c2ccc(Cl)cc2)ccc1-c1noc(-c2ccco2)n1	4	nt	nt	66*	nt	-8
O=C(NCC[C@H]1CC[C@@H](NS(=O)(=O)Cc2ccccc2)[C@H](CO)O1)C1CCC1	-3	nt	-19	-9	-2	-5
COC1=CC(=O)C(OC)=C(OC)C1=O	-3	2	-1	44*	-1	8
CCCOc1ccc(/C=N/O)cc1	-7	nt	nt	nt	nt	8
